The list is not random: actives were taken first. Their share in the collection is about 2.4%.
L3MBTL1 inh: qHTS Assay for the Inhibitors of L3MBTL1; Lethal(3)malignant brain tumor-like protein 1 (Homo sapiens), Q9Y468; AlphaScreen L3MBTL1–H3K9me1 peptide binding; Potency, µM (doses to about 57.1 µM), usual class: inhibitors; 230,000 tested, 0.66% active; note: nearly all actives have a fitted effect of over 60% in size
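L3MBTL1 (50 nM) pre-complexed 30 min with biotinylated H3(1-15)K9me1 peptide (75 nM), then compounds added for 30 min at room temperature; AlphaScreen streptavidin donor/nickel chelate acceptor beads (10 ug/mL final) read after 30 min dark incubation.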
POLB inh: qHTS Assay for Inhibitors of DNA Polymerase Beta. Pol beta primer extension/strand displacement, fluorescence kinetic. Potency, µM (titrated, usually from 114 µM), usual class: inhibitors. 340,000 tested, 1.3% active. AID 485314, 2010
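Curves were derived by four-parameter Hill fits of normalized qHTS data. The kinetic fluorescent primer-extension read was taken at 0 and 10 min after 50 nM substrate, following a 15 min room-temperature preincubation of 10 nM enzyme with compounds.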
POLK inh: qHTS for Inhibitors of Polymerase Kappa; purified Pol kappa, fluorescent DNA synthesis assay, 10 min; Potency, µM (top dose mostly 107 µM), actives largely listed as inhibitors; 400,000 tested, 0.53% active
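10 nM Pol kappa preincubated 15 min at room temperature with compounds, then reaction started with substrate at 50 nM final. Fluorescence read kinetically at 0 and 10 min; buffer-only wells served as negative control.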
Pol iota inh: qHTS for Inhibitors of Polymerase Iota. Pol iota fluorescent replication assay, 10 min. DNA polymerase iota (Homo sapiens), Q9UNA4. Potency, µM (series often up to 115 µM), usual class: inhibitors. 390,000 tested, 1% active. AID 588590, 2011
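Pol iota at 10 nM preincubated 15 min with compounds at room temperature; reaction started with fluorescent substrate, 50 nM final. Fluorescence read kinetically at 0 and 10 min; buffer-only wells as negative control.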
Pol eta inh: qHTS for Inhibitors of Polymerase Eta | DNA polymerase eta (Homo sapiens), Q9Y253 | recombinant Pol eta, fluorescent DNA replication assay | Potency, µM (series often up to 114 µM), actives largely listed as inhibitors | 390,000 tested, 1.2% active | AID 588591, 2011
Target sequence (Q9Y253 whole entry, looked up): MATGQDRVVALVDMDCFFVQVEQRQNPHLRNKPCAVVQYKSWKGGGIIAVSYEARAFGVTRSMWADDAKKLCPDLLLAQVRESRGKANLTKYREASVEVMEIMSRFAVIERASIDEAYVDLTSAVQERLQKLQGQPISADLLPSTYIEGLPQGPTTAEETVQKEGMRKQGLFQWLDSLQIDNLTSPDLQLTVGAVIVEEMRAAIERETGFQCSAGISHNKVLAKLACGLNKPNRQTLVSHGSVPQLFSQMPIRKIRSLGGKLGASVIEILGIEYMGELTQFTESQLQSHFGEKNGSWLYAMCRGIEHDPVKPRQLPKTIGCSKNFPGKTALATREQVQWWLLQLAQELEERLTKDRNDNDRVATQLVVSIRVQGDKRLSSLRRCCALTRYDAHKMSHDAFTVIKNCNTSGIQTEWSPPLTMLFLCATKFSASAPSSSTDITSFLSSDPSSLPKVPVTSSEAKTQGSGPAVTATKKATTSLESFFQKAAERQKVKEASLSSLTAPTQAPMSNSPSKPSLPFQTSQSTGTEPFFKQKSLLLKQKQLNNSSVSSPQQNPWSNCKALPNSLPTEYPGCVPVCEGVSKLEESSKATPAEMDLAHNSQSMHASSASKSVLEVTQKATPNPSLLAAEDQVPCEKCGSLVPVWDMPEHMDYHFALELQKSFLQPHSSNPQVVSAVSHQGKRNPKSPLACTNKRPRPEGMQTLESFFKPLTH
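Pol eta at 10 nM preincubated with compounds 15 min at room temperature; reaction started with fluorescent substrate (50 nM final) and read kinetically at 0 and 10 min.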
Of the large screens only hits and unclear results are named; the others gave an inactive call; ! = not confirmed by another sample. Calls come from the whole dose curve; as a rule, active = well fitted curve in the direction sought with a large enough effect; inconclusive = small, poorly fitted or top-dose-only effect, or another doubt; inactive = no such curve, though single readings can be large; an effect the other way counts as inactive or inconclusive.

COc1ccc(-n2nnnc2SCC(=O)NC2CCS(=O)(=O)C2)cc1 (configuration not stated)	none (no result: POLB inh)
Cc1ccc(-c2nnc(Nc3cccc(O)c3)c3ccccc23)cc1S(=O)(=O)NCCO	Pol eta inh inconclusive
Cn1c(=O)c2c(-c3ccc(Cl)cc3)n(Cc3ccc(Cl)cc3)cc2n(C)c1=O	POLB inh inconclusive, Pol iota inh inconclusive (no result: L3MBTL1 inh)
Clc1ccccc1OCc1nnc(-c2ccccc2Br)o1	none
CCN(CC)C(=O)C1=C(C)N(Cc2ccc(C(C)(C)C)cc2)C(=O)C(CC(=O)NCc2ccco2)C1 (configuration not stated)	none (no result: L3MBTL1 inh, POLB inh, POLK inh, Pol iota inh)
COc1ccc(C(CC(=O)N2CCN(c3ccccc3)CC2)c2c(OC)cc(OC)c3c(-c4ccccc4)cc(=O)oc23)cc1 (configuration not stated)	POLB inh 8.9µM (no result: L3MBTL1 inh, POLK inh, Pol iota inh, Pol eta inh)
CCOc1cc(CO)cc(Br)c1OCC(=O)Nc1ccccc1C	none
CC(C)c1ccc(/C=C2\Oc3c(ccc(O)c3CN3CCN(C)CC3)C2=O)cc1	Pol iota inh inconclusive (no result: L3MBTL1 inh)
COc1ccc(-c2noc(-c3ccc(N4CCOCC4)c([N+](=O)[O-])c3)n2)cc1OC	none (no result: L3MBTL1 inh)
O=C(CSc1nnc(-c2ccccc2)o1)c1nnc(-c2ccccc2)o1	Pol eta inh 20µM
Cc1nnc(N2CCN(C(=O)NC(C)C)CC2)c2nn(-c3ccccc3)c(C)c12	none (no result: L3MBTL1 inh, Pol eta inh)
O=S(=O)(O)c1cccc2c(N=Nc3ccc(O)c4ncccc34)cccc12	POLB inh inconclusive, Pol iota inh inconclusive, Pol eta inh 3.2µM (no result: L3MBTL1 inh)
COc1ccccc1C(=O)N=Nc1c(O)[nH]c2ccc([N+](=O)[O-])cc12	POLK inh inconclusive
CN(CC1CCCN(CCc2ccccc2F)C1)C(=O)c1cc2ccccc2o1 (configuration not stated)	none (no result: L3MBTL1 inh, POLB inh, POLK inh, Pol iota inh)
COc1ccc(C(CC(=O)N2CCCC(C)C2)c2c(OC)cc(OC)c3c(-c4ccccc4)cc(=O)oc23)cc1 (configuration not stated)	POLB inh 35µM, POLK inh 79µM, Pol iota inh 50µM, Pol eta inh 25µM (no result: L3MBTL1 inh)
Cc1c(C(=O)NNC(=O)c2csc(N3CCOCC3)n2)oc2ccc(Br)cc12	Pol eta inh 25µM (no result: L3MBTL1 inh, POLB inh, POLK inh, Pol iota inh)
Cc1ccccc1Nc1nc(N)nc(COC(=O)c2ccc([N+](=O)[O-])o2)n1	Pol iota inh inconclusive, Pol eta inh 89µM (no result: POLB inh)
Cc1ccc(C2/C(=C(/O)c3ccccc3)C(=O)C(=O)N2CCN2CCOCC2)o1 (configuration not stated)	none
COc1ccc2c(c1)N(C)/C(=C/c1cccc[n+]1C)S2	POLB inh 39.8µM, Pol iota inh inconclusive (no result: L3MBTL1 inh)
NC(=S)N=Nc1c(O)n(Cc2ccccc2)c2ccccc12	none
CCOC(=O)CNS(=O)(=O)c1cc(-c2nnc(Nc3cccc(O)c3)c3ccccc23)ccc1C	POLK inh inconclusive, Pol iota inh 89µM (no result: L3MBTL1 inh)
COc1ccc(Cc2nnc(Nc3ccccc3)s2)cc1Br	POLB inh 56µM, Pol iota inh inconclusive, Pol eta inh inconclusive (no result: L3MBTL1 inh)
COc1cccc(-c2ccc(-c3noc(-c4ccccc4Br)n3)c(OC)n2)c1	none (no result: L3MBTL1 inh)
Cc1ccc(-c2cc(-c3ccccc3)nc(N)c2C#N)o1	none (no result: L3MBTL1 inh)
c1cc2[nH]snc2c2nc(C3CC3)nc12	Pol iota inh inconclusive, Pol eta inh 79µM
CCOC(=O)c1c(C)oc2nc(C)nc(NCCCN3CCN(c4cccc(C)c4)C(C)C3)c12 (configuration not stated)	POLK inh inconclusive, Pol iota inh 89µM (no result: L3MBTL1 inh)
C/C=C(\C)NNC(=O)Cc1ccc(OC)cc1	none (no result: L3MBTL1 inh, POLB inh, Pol eta inh)
Cc1ccc(NC(=O)CSc2nnc(-c3ccco3)c(-c3ccco3)n2)cc1	L3MBTL1 inh 20µM, POLB inh 14µM, POLK inh 40µM, Pol iota inh 11µM, Pol eta inh 11µM
O=C(CCNS(=O)(=O)c1ccc2c(c1)CCN2C(=O)C1CC1)N1CCN(c2cccc(C(F)(F)F)c2)CC1	none (no result: L3MBTL1 inh)
O=C(O)/C(=C\c1cccc(F)c1)c1ccc(S(=O)(=O)N2CCCCC2)s1	POLB inh 22µM, Pol iota inh inconclusive, Pol eta inh inconclusive
COc1cc([N+](=O)[O-])ccc1-c1ccc(/C=N/NC(=O)OC(C)(C)C)o1	none
CCc1ccc(OCC(=O)Nc2ccc(-c3nc4ccccc4o3)c(O)c2)cc1	POLB inh 2.2µM, Pol eta inh inconclusive
CC1=C(C(=O)O)CC(S(=O)(=O)O)C1(C)C (configuration not stated)	none (no result: L3MBTL1 inh, POLB inh)
Cc1[nH]c(=O)[nH]c1C(=O)CCCCC(=O)OCC(=O)Nc1ccccn1	L3MBTL1 inh 0.708µM, Pol eta inh inconclusive
COc1ccc(C2C(=O)N(C3CCCCCC3)CC(=O)N2CCC2=CCCCC2)cc1 (configuration not stated)	none (no result: L3MBTL1 inh)
Cc1cccc2nc(Cn3c(=O)n(CCCC(=O)NCc4ccco4)c(=O)c4ccccc43)cc(=O)n12	POLB inh 22.4µM, Pol iota inh inconclusive, Pol eta inh inconclusive
C=Cc1c(C)/c2[n-]/c1=C\c1[n-]c(c(CC)c1C)/C=c1\[n-]c3c(c1C)C(=O)C(C(=O)[O-])C=3c1[n-]c(c(C)c1CCC(=O)[O-])\C=2.[Cu].[Na+].[Na+] (configuration not stated)	POLK inh 0.89µM (no result: L3MBTL1 inh, POLB inh, Pol iota inh, Pol eta inh)
Cc1cccc(OC(=O)CSc2nnc(CNC(=O)c3ccccc3)o2)c1C	none (no result: L3MBTL1 inh)
CCOC(=O)c1c(S(=O)(=O)NCC(=O)N(C)c2ccc(C)cc2)c(C)n(C)c1C	Pol eta inh 45µM (no result: L3MBTL1 inh)
Cc1ccc(C(=O)C[n+]2cccc3cccc(O)c32)cc1	none (no result: L3MBTL1 inh, POLB inh, Pol eta inh)
O=C(O)CCCCCN1C(=O)/C(=C\c2ccc(-c3ccc(Cl)cc3)o2)SC1=S	POLB inh inconclusive, POLK inh 79.4µM, Pol iota inh 35.5µM, Pol eta inh inconclusive (no result: L3MBTL1 inh)
CCOc1cc(CNc2ccc(N3CCOCC3)cc2)cc(Br)c1OCC	L3MBTL1 inh 32µM, Pol eta inh inconclusive
NC(=O)CSc1nnc(NC(=O)C2CC(=O)N(c3ccc(F)cc3)C2)s1 (configuration not stated)	Pol eta inh 50µM (no result: L3MBTL1 inh)
O=C(N/N=C/c1cccc(OC2CSC2)c1)c1ccccc1O	POLB inh 44.7µM, Pol iota inh inconclusive, Pol eta inh inconclusive
O=C(N/N=C/C=C/c1cccc([N+](=O)[O-])c1)C(O)c1ccccc1 (configuration not stated)	none
C/C(=N\Nc1ccc(Cl)c(C(=O)O)c1)c1ccc(N2CCOCC2)cc1	POLK inh inconclusive, Pol iota inh inconclusive, Pol eta inh 28µM (no result: L3MBTL1 inh)
CC(C)c1ccc(NS(=O)(=O)c2ccc3[nH]cc(C(=O)N4CCC(C(N)=O)CC4)c(=O)c3c2)cc1	POLB inh 50.1µM, Pol iota inh inconclusive, Pol eta inh 17.8µM
